This passage reports activity change results from PubChem BioAssay AID743279 (National Center for Advancing Translational Sciences (NCATS), 2014).

Each structure is given as a SMILES string. About 17,000 (4.7%) of roughly 360,000 compounds were called active. About 5% were inconclusive and are not listed. Only a selection was taken, and actives are over-represented in it overall. Values without a mark were called inactive. Cut-off read from the data, not from the text of the source: active = activity change below about -50%; inconclusive = mostly about -30% to -49%; inactive = weaker than that.
% is set by controls: 0 for no effect and ±100 for the full control effect.

The test in a line: qHTS for Inhibitors of Inflammasome Signaling: IL-1-beta AlphaLISA Primary Screen. The settings on record: THP-1 LPS/ATP IL-1B secretion, 16 h; at 57.5 µM, active compounds read low. In a few lines:
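Secreted IL-1B measured by AlphaLISA bead assay after 16 h compound exposure of THP-1 cells; compounds (final up to 57.5 uM) added 1 h before LPS (250 ng/mL) and ATP (1.25 mM) stimulation; lower signal means less secretion.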
In general terms: qHTS replaces the single test concentration by a dilution series.
Turning to `CCN1CCN(c2ccc([N+](=O)[O-])cc2C(=O)c2ccc(Cl)cc2)CC1`, the activity change was -7.81%. As to `CCCCCCCN=C(C)c1ccccc1O`, the activity change is 19.8%. Consider `CCCc1cc(-c2nc(-c3ccc(C)cc3)cs2)ccn1`, for which the activity change was 19.6%. Then `CC(C)=CCc1c(O)c(CC=C(C)C)c2occ(-c3ccc(O)cc3)c(=O)c2c1O`, with -78.8% (active); and `COc1cc(NC(=O)c2[nH]cnc2C(N)=O)cc(C(=O)Nc2cccc(C(F)(F)F)c2)c1`, with -16%.

As for `CCC(C)N(C(=O)CSc1ncnc2c1cnn2-c1ccccc1)C1CCS(=O)(=O)C1` (configuration not stated), the activity change is -9.61%. In the case of `CC(C)[C@@H](C(=O)OCC(=O)c1ccc2c(c1)NC(=O)CO2)N1C(=O)c2ccccc2C1=O` it was 25.8%. Then `CCCCCOc1ccc(CSC2=NCCN2)cc1[N+](=O)[O-]`, with -93.2% (active). As for `CC(NC(=O)COC(=O)Cn1cc(C(F)(F)F)ccc1=O)c1ccccc1` (configuration not stated), the activity change is -0.662%.

Take `Cc1ccc2c(c1)C(c1ccccc1)N(C(=O)c1ccc(F)cc1)CC(=O)N2` (configuration not stated): the activity change was 22.3%. In the case of `COc1cccc(/C=C2/SC(=S)N(CC(=O)NC3C=CS(=O)(=O)C3)C2=O)c1` (configuration not stated) it was -11%; in that of `CSc1nnc(NC(=O)c2nc(S(=O)(=O)Cc3ccc(C)cc3)ncc2Cl)s1`, -105% (active); in that of `Cc1ccc(S(=O)(=O)N2CC[C@H]3[C@@H](C2)C(=O)C[C@@H](c2ccccc2)N3S(=O)(=O)c2ccc(C)cc2)cc1`, -0.365%. In the case of `C=CCc1cc(C)ccc1OCCCn1ccnc1` it was -24.1%. Then `CCc1oc(-c2ccc(OC)cc2)c(C(=O)OCCCCCO)c1C(C)OCCO` (configuration not stated), with -1.94%.

Turning to `CCCCCn1nnnc1C1c2ccccc2C(=O)N1Cc1ccco1` (configuration not stated), the activity change was 0%. With `CC(C)(C)C(=O)Nc1cccc(-c2ccc[nH]2)n1`, the activity change was -1.09%. In the case of `O=C1c2ccccc2-c2ncnc3c(N4CCOCC4)cc(N4CCOCC4)c1c23` it was -66.7% (active). In the case of `Cn1cc(CCC(=O)NCc2ccc3c(c2)OCO3)c2ccccc21` it was 0%. Then `Cc1ccc(S(=O)(=O)n2oc(=O)c(C3CCCCC3)c2N)cc1`, with -0.476%; and `COC(=O)C1(C(=O)OC)C[C@H](c2ccccc2)N(Cc2ccccc2OC)[C@@H]1c1ccccc1`, with 12.2%.

With `CCCCC(O)(CCCC)C(=O)NN(C(=O)CCl)c1ccccc1`, the activity change was -78.2% (active). In the case of `C=CCOc1ccc(/C=C/C(=O)OC(C)C(=O)Nc2ccc(NC(C)=O)cc2)cc1` (configuration not stated) it was -0.196%; in that of `COC(=O)c1sccc1NC(=O)COc1ccc(Cl)cc1`, -5.02%. Then `CCc1ccc(-c2nn(-c3ccccc3C)cc2C(=O)N2CCN(C3CCS(=O)(=O)C3)CC2)cc1` (configuration not stated), with 16.7%. Then `CCCC(O)(CCC)C(=O)NN(C(=O)CCl)c1cccc(C)c1`, with -219% (active); and `CC(C)Oc1cc(F)ccc1-c1cc(C(=O)Nc2cccc(Cl)c2)[nH]n1`, with 19.8%; and `CCOC(=O)[C@]12CCC=C1N(Cc1ccco1)C(=O)[C@H](CC(=O)N1CCSCC1)C2`, with -5.81%. Regarding `Cn1c(=N)n(CC(O)c2ccccc2)c2ccccc21` (configuration not stated), the activity change is 35.9%. In the case of `O=C(NCc1cccnc1)c1cc(C2CCCN(C(=O)CCCc3ccccc3)C2)on1` (configuration not stated) it was 24.4%; in that of `CC1CN(C(=O)c2ccc([N+](=O)[O-])s2)CC(C)O1` (configuration not stated), 22.4%. `Cc1ccc(C(=O)Nc2ccc(NC(=O)c3cccs3)cc2)c(C)c1`: the activity change was -12.6%. In the case of `CC(NC(=O)CCC(=O)N1CCN(S(=O)(=O)c2ccc(Cl)cc2)CC1)c1ccccc1` (configuration not stated) it was 45.7%; in that of `Cc1cc(Br)cn2c(Cc3ccccc3C(F)(F)F)c(C3CCCCC3)nc12`, 1.07%; in that of `CSc1ccc(CN2CCC2(C)C(=O)Nc2ccc(C)c(O)c2)cc1` (configuration not stated), -13.3%. Then `CCOC(=O)c1nnn(-c2nonc2-n2cccc2)c1CN1CCOCC1`, with 9.61%; and `N=c1n(Cc2ccc(Cl)cc2)c2ccccc2n1CC(O)c1ccco1` (configuration not stated), with -59.8% (active); and `OCCNc1nc2ccccc2n1-c1ncnc2sc3c(c12)CCC3`, with 20.3%. Then `CS(=O)(=O)N1CCc2nc(-c3ccccc3)sc2C1`, with 54.3%. With `CC(NCc1ccccc1OC1CCCC1)c1ccccc1` (configuration not stated), the activity change was -82.2% (active). In the case of `O=C(NCc1ccccc1)C1c2ccccc2OCC(=O)N1C1CC1` (configuration not stated) it was -1.49%; in that of `COc1ccc(OC)c(C(=O)c2ccc(Cl)cc2)c1`, 1.55%. Then `CC(=O)N(Cc1cc(=O)[nH]c2ccccc12)c1ccc(C)cc1C`, with 1.3%; and `CC(C)CCNC(=O)c1cccnc1Sc1ccccc1`, with -7.52%. In the case of `COc1ccccc1C(=O)N(C1=NC(C)CS1)c1ccc(Cl)cc1` (configuration not stated) it was -80.7% (active); in that of `O=C(Nc1ccc(Cl)cn1)c1ccccc1-c1ccccc1`, 7.39%. For `[O-][n+]1onc2c1CCc1[nH]c(-c3ccccc3)nc1-2`, the activity change is -66.3% (active). In the case of `CCCCc1ccc(NC(=O)CN2C(=O)NC(Cc3ccccc3)C2=O)cc1` (configuration not stated), the activity change is -1.39%.

As to `COc1cccc2c1C(=O)c1c(O)c3c(c(O)c1C2=O)CC(O)(C(C)=NNC(=O)c1ccc(Cl)c(Cl)c1)CC3OC1CC(N)C(O)C(C)O1` (configuration not stated), the activity change is -101% (active). Then `CCN(CC)C(=O)C1=C(C)N(Cc2ccc(OC)cc2)C(=O)C(CC(=O)NCCCCc2ccccc2)C1` (configuration not stated), with -14.3%; and `CC(=O)Nc1ccc(CN2CCC(Oc3ccc(C(=O)N4CCCC4)cc3)CC2)cc1`, with 20.8%; and `CSc1ccc(CN2CCC2(C)C(=O)NCc2ccccc2Br)cc1` (configuration not stated), with 35.5%. As to `COc1cccc(CNS(=O)(=O)c2ccc3c(c2)N(C(C)=O)CCS3)c1`, the activity change was -9.03%. Then `CC(C)CCn1cnc2c1c(=O)n(CC(=O)NC(N)=O)c(=O)n2Cc1ccccc1`, with -1.43%; and `CCOC(=O)C1CCN(C(=O)c2ccc3c(=O)n4nc(Nc5ccccc5CC)sc4nc3c2)CC1`, with -8.29%. In the case of `O=C(/C=C/c1ccc(F)cc1)NC(=S)NNC(=O)c1cccnc1` it was 20.7%; in that of `CC(C)CC[n+]1ccn(C2=C([O-])c3ccccc3C(=O)/C2=N\S(=O)(=O)c2ccccc2)c1`, -50.7% (active).
